Test results from the supplement of paper PMC10849652.
Targets with a hit are over-represented here; the source holds about 8,800 in all. About 0.5% of all pairs of compound and target were hits. Values without a mark were called inactive.

Compound: CC1=C(SC2=C1C(=N[C@H](C3=NN=C(N32)C)CC(=O)N)C4=CC=C(C=C4)Cl)C
Experiment: log2 fold change, soluble protein after heating vs DMSO (PISA); higher = thermal stabilisation; K562 lysate, 10 uM; active = over 0.2 and 3.5 SD of the protein, either way, in both replicates (recomputed)
Method in brief: (§1)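 Dounce homogenisation of K562 pellets in PBS pH 7.4 with 1 mM MgCl2 produced a crude extract, used at 1 mg/mL protein. Exposure to 10 μM compound lasted 30 min, and aliquots were then heated for 3 min across 48°C-58°C, pooled and brought to 0.5% NP-40 at 4°C. The supernatant after 21,000xg for 90 min was quantified by TMTpro 16plex LC-MS/MS with channel sums equalised. Duplicate values are given as log-two fold change in thermal stability relative to solvent controls.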

UniProt Q5T6F2, sequence (Q5T6F2 whole entry, looked up): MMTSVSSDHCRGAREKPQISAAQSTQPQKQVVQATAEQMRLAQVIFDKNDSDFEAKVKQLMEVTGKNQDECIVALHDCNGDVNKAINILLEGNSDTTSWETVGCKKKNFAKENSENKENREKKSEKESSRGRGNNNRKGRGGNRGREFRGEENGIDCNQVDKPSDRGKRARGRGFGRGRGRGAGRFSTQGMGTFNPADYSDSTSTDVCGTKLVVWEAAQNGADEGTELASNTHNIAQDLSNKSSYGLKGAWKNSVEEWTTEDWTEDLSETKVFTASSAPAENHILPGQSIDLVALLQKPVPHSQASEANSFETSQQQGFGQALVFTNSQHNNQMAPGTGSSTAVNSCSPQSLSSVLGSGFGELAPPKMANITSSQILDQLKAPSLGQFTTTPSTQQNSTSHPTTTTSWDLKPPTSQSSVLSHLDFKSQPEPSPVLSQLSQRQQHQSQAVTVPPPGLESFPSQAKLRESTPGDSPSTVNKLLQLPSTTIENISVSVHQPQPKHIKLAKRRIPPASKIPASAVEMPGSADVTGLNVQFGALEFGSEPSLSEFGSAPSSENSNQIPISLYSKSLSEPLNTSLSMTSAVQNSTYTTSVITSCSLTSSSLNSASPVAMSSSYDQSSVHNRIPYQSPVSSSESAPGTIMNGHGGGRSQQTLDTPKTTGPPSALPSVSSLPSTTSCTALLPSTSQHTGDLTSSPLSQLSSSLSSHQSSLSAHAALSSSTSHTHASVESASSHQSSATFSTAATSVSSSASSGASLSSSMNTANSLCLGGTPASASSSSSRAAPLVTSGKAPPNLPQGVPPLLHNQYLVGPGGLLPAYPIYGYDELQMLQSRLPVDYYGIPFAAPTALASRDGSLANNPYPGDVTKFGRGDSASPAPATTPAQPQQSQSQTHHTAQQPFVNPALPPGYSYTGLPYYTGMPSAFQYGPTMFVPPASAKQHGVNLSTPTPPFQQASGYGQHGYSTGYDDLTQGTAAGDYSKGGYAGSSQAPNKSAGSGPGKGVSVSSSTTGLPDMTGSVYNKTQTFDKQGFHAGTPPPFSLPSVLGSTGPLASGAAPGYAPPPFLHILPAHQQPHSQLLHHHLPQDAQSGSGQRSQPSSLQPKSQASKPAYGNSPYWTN
UniProt Q92547, sequence (Q92547 whole entry, looked up): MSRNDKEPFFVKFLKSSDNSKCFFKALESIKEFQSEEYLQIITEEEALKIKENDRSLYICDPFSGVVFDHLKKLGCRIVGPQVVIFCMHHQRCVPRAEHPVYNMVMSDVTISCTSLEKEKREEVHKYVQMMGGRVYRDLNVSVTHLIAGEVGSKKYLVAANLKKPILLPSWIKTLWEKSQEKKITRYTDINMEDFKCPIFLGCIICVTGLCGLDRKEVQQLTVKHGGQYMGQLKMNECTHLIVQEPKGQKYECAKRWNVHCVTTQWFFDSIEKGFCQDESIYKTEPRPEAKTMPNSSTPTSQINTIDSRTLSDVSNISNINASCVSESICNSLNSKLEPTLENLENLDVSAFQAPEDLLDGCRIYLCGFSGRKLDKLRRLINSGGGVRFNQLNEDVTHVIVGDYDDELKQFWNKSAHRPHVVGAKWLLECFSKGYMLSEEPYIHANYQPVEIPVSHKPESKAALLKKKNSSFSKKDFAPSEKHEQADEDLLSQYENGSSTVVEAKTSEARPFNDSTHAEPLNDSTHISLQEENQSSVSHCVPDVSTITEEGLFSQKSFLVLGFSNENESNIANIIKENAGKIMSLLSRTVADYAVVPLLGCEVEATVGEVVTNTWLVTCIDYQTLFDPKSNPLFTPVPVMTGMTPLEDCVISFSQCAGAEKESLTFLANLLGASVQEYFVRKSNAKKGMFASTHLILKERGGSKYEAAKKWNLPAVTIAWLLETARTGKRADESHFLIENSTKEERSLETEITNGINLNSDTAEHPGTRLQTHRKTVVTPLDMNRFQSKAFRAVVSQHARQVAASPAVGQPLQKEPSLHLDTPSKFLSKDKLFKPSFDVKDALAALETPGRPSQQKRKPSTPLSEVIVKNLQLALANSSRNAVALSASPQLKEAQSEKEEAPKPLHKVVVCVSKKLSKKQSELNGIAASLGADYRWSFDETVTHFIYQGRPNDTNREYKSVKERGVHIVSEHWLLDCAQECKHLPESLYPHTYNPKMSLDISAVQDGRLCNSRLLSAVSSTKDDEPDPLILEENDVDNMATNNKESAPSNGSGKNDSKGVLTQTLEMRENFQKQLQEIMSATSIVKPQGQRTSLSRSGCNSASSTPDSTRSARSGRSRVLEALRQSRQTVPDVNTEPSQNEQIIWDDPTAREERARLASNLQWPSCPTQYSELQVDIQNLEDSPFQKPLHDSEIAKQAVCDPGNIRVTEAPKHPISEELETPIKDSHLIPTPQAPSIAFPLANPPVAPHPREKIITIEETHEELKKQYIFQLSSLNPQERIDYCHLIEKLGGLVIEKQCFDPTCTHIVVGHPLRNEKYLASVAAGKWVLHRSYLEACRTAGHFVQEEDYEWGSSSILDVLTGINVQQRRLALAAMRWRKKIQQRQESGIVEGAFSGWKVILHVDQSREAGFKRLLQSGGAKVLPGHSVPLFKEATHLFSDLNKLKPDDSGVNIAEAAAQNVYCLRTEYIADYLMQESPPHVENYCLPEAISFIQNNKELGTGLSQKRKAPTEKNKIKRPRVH
UniProt Q6NXR4, sequence (Q6NXR4 whole entry, looked up): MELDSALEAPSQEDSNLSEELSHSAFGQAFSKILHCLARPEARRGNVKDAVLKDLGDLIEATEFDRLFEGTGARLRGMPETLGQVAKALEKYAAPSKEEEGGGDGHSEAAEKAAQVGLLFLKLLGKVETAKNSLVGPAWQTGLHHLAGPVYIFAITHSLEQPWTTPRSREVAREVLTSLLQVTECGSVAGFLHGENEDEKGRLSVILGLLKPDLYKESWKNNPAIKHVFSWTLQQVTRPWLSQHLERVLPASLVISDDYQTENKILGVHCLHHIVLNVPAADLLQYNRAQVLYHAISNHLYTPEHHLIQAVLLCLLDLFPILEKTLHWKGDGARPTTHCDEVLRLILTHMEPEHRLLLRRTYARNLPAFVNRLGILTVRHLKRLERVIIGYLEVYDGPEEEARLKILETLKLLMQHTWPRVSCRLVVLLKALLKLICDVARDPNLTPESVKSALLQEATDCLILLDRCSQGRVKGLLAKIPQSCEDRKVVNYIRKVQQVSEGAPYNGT
UniProt P07437, sequence (P07437 whole entry, looked up): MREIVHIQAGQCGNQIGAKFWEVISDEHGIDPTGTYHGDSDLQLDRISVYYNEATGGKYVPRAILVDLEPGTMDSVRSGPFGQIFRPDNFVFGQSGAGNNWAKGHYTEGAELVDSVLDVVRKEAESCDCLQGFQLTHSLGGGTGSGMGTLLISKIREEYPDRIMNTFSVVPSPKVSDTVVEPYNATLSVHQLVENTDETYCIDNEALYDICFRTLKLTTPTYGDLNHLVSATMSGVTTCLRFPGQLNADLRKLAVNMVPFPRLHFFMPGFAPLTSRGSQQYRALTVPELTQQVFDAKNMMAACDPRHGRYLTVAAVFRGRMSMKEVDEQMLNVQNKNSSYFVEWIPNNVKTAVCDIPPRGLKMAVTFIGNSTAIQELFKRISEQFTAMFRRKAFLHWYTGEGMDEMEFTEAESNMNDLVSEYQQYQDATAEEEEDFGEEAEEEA
UniProt Q14139, sequence (Q14139 whole entry, looked up): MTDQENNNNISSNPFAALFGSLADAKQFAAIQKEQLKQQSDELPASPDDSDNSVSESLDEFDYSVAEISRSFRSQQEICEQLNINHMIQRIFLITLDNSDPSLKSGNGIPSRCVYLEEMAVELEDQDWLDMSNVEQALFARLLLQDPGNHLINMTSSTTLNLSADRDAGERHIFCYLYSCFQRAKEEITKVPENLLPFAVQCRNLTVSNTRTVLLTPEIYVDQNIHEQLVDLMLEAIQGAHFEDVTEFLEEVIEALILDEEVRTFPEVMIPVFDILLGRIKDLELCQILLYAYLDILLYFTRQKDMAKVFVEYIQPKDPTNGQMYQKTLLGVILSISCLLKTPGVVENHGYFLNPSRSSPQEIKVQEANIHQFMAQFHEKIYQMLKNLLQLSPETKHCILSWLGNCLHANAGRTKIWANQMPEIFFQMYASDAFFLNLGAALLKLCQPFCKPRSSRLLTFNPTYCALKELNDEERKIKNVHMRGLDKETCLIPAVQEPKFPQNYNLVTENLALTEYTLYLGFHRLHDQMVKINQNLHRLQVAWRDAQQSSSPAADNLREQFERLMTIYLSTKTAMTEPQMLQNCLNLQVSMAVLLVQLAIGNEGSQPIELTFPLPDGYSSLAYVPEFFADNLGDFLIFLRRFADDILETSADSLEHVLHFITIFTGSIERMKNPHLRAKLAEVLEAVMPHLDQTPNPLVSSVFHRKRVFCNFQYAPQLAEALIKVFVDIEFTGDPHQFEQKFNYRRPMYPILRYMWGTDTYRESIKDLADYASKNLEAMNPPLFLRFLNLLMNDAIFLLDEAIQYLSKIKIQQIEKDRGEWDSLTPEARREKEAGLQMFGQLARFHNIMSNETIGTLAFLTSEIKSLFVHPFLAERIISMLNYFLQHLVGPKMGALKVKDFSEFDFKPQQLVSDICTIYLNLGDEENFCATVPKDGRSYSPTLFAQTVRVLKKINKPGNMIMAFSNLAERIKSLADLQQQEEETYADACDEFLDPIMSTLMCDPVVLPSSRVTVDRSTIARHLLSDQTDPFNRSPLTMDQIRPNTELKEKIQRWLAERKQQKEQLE
UniProt Q96DX7, sequence (Q96DX7 whole entry, looked up): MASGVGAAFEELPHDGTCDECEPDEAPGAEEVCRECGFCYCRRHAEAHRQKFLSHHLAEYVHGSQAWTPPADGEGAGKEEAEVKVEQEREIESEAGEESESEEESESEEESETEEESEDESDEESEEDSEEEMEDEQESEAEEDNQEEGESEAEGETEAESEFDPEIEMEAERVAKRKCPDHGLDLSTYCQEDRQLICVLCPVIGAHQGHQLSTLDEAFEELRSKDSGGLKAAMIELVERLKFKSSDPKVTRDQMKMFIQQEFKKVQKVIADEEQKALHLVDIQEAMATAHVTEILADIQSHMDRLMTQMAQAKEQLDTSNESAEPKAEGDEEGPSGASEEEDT

Target | log2 fold change
TSFM (UniProt P43897) | 0.007
TOX4 (UniProt O94842) | 0.001
TUBGCP3 (UniProt Q96CW5) | -0.004
TEX30 (UniProt Q5JUR7) | 0.066
UBP1 (UniProt Q9NZI7) | -0.057
UBAP2 (UniProt Q5T6F2) | -0.003
TRIM44 (UniProt Q96DX7) | -0.126
TMEM87A (UniProt Q8NBN3) | -0.014
TK1 (UniProt P04183) | 0.037
TBK1 (UniProt Q9UHD2) | 0.021
TMPO (UniProt P42167) | 0.044
TTC5 (UniProt Q8N0Z6) | 0.009
TUBB (UniProt P07437) | 0.027
UBE4A isoform 2 (UniProt Q14139) | -0.041
TGOLN2 isoform 7 (UniProt O43493) | -0.029
TBL3 (UniProt Q12788) | 0.003
TYW3 (UniProt Q6IPR3) | 0.006
TBC1D23 (UniProt Q9NUY8) | 0.01
TTK (UniProt P33981) | -0.003
TSPAN13 (UniProt O95857) | 0.025

Target | log2 fold change
TRMT12 (UniProt Q53H54) | -0.023
TIMM44 (UniProt O43615) | 0
TRIP12 isoform 2 (UniProt Q14669) | 0.07
UBR4 (UniProt Q5T4S7) | -0.008
THEMIS2 (UniProt Q5TEJ8) | 0
TOPBP1 (UniProt Q92547) | 0.001
TJP1 (UniProt G3V1L9) | -0.014
TJP1 isoform 2 (UniProt Q07157) | 0.02
TRIM65 (UniProt Q6PJ69) | -0.085
TUBB3 (UniProt Q13509) | -0.005
TTI2 (UniProt Q6NXR4) | 0.009
TXNIP (UniProt Q9H3M7) | 0.005
TBC1D2B (UniProt Q9UPU7) | 0.139
UBXN6 (UniProt Q9BZV1) | 0.027
TYMS (UniProt P04818) | 0.02
UBR5 (UniProt O95071) | 0.012
TMEM199 (UniProt Q8N511) | -0.002
TPM3 isoform 2 (UniProt P06753) | 0.01
TTI1 (UniProt O43156) | -0.011
TCAF2 (UniProt A6NFQ2) | 0.091

Compound: CC1=C2C(=CC=C1)N=C(N(C2=O)C3=CC=CC=C3C)CN4C=NC5=C(N=CN=C54)N
Experiment: as above
Method in brief: as §1

Target | log2 fold change
TSFM (UniProt P43897) | 0.027
TOX4 (UniProt O94842) | -0.021
TUBGCP3 (UniProt Q96CW5) | 0.011
TEX30 (UniProt Q5JUR7) | -0.006
UBP1 (UniProt Q9NZI7) | -0.018
UBAP2 (UniProt Q5T6F2) | -0.008
TRIM44 (UniProt Q96DX7) | -0.061
TMEM87A (UniProt Q8NBN3) | -0.011
TK1 (UniProt P04183) | -0.017
TBK1 (UniProt Q9UHD2) | -0.031
TMPO (UniProt P42167) | -0.042
TTC5 (UniProt Q8N0Z6) | 0.035
TUBB (UniProt P07437) | -0.005
UBE4A isoform 2 (UniProt Q14139) | 0.003
TGOLN2 isoform 7 (UniProt O43493) | -0.015
TBL3 (UniProt Q12788) | -0.014
TYW3 (UniProt Q6IPR3) | 0.065
TBC1D23 (UniProt Q9NUY8) | -0.017
TTK (UniProt P33981) | 0.068
TSPAN13 (UniProt O95857) | -0.048

Target | log2 fold change
TRMT12 (UniProt Q53H54) | -0.007
TIMM44 (UniProt O43615) | 0.034
TRIP12 isoform 2 (UniProt Q14669) | -0.018
UBR4 (UniProt Q5T4S7) | 0.012
THEMIS2 (UniProt Q5TEJ8) | 0.019
TOPBP1 (UniProt Q92547) | 0.026
TJP1 (UniProt G3V1L9) | 0.127
TJP1 isoform 2 (UniProt Q07157) | 0
TRIM65 (UniProt Q6PJ69) | -0.016
TUBB3 (UniProt Q13509) | 0.008
TTI2 (UniProt Q6NXR4) | 0.033
TXNIP (UniProt Q9H3M7) | 0.029
TBC1D2B (UniProt Q9UPU7) | -0.048
UBXN6 (UniProt Q9BZV1) | 0.03
TYMS (UniProt P04818) | -0.005
UBR5 (UniProt O95071) | 0.012
TMEM199 (UniProt Q8N511) | 0.07
TPM3 isoform 2 (UniProt P06753) | -0.025
TTI1 (UniProt O43156) | -0.004
TCAF2 (UniProt A6NFQ2) | 0.027
